Laboratory results as given in PubChem BioAssay AID524 (The Scripps Research Institute Molecular Screening Center, 2006).
Among all 65,000 compounds or so, about 95 (0.1%) were called active.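 The calls were made as follows: active = inhibition above the screen-wide mean inhibition plus 3 SD (cut at about 21% in these data); inactive = the rest.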 This excerpt belongs to a sample that is enriched for actives.

biological target: cAMP-dependent protein kinase catalytic subunit alpha (Homo sapiens) (UniProt P17612); assay: inhibitors of human PKA kinase activity, primary screen, biochemical, ATP-depletion luminescence, Kemptide substrate (AID 524); settings: PKA Kemptide phosphorylation, Kinase-Glo ATP luminescence; at 6 µM; stronger effect = higher value

Row | SMILES | inhibition
1 | O=C(Cc1cccs1)N1CCCC(c2nc(-c3ccc(S(=O)(=O)N4CCCC4)cc3)no2)C1 (stereo not drawn) | 8.4% (inactive)
2 | CN(CC(=O)NC1CCCCC1)S(=O)(=O)c1ccc(Br)s1 | 4% (inactive)
3 | O=P(c1cccs1)(c1cccs1)c1cccs1 | 3.3% (inactive)
4 | COc1ccc(CCN=C2SCC(=O)N2C)cc1OC | 5.5% (inactive)
5 | Cc1ccc(-c2nc(COC(=O)c3c(C)noc3C)cs2)cc1 | 0.5% (inactive)
6 | Cn1c(SCC(=O)Nc2cccc(NC(=O)c3cccs3)c2)nnc1-c1ccncc1 | 12.7% (inactive)
7 | O=C1c2ccccc2C(Nc2ccc3c(c2)OCCO3)N1Cc1ccco1 (stereo not drawn) | -9.3% (inactive)
8 | CC(C)C(C(=O)NC1CCCCC1)N(CC1CCCO1)C(=O)CNS(=O)(=O)c1ccc(F)cc1 (stereo not drawn) | 4.8% (inactive)
9 | CCn1cc(C(=O)NCC2COc3ccccc3O2)c2cc(OC)c(OC)cc2c1=O (stereo not drawn) | 2.4% (inactive)
10 | CN1CCCc2cc(C#N)c(=O)[nH]c21 | 11.8% (inactive)
11 | COc1ccc2c(CC(=O)Nc3nnc(C4CC4)s3)coc2c1 | 10.2% (inactive)
12 | COc1cccc(Nc2nnc(SCC(=O)N3CC(C)OC(C)C3)s2)c1 (stereo not drawn) | 6% (inactive)
13 | CCc1ccc(CCC(=O)Nc2ccc(S(N)(=O)=O)cc2)o1 | -0.9% (inactive)
14 | Cc1cc2ccccc2n2c(SCC(=O)N3CCN(C(=O)c4ccco4)CC3)nnc12 | 8.5% (inactive)
15 | CN(C(=O)c1ccno1)c1nnc(-c2cccnc2)s1 | 2.6% (inactive)
16 | O=C(Oc1ccccc1)c1ccc2nccnc2c1 | 18.8% (inactive)
17 | COc1ccccc1CNC(=O)C1CCN(S(C)(=O)=O)CC1 | 4.6% (inactive)
18 | Cc1noc(C)c1C(=O)OCC(=O)/C=C1\N(C)c2ccccc2C1(C)C | 6.8% (inactive)
19 | COCCNC(=S)c1ccc(OC)cc1 | 5.8% (inactive)
20 | CCCOc1ccc(-c2nc(N)n[nH]2)cc1 | -2.2% (inactive)
21 | CN(Cc1ccccc1)c1nc2c(c(=O)[nH]c(=O)n2C)n1CCSc1nc2ccccc2[nH]1 | 2.7% (inactive)
22 | Cc1nc(NC(=O)C23CCC(C)(C(=O)O2)C3(C)C)sc1C (stereo not drawn) | 1.8% (inactive)
23 | Cc1nc(C)c(C(=O)Nc2cccc(C)c2C)o1 | -2.6% (inactive)
24 | c1ccc(-c2oc3ncnc(N4CCOCC4)c3c2-c2ccccc2)cc1 | 7.5% (inactive)
25 | O=C(NCC1CCCO1)C(C(=O)c1ccccc1)n1cc(Cl)ccc1=O (stereo not drawn) | 1.8% (inactive)
26 | N#Cc1ccc(COC(=O)Cn2nnc(-c3ccccc3)n2)cc1 | 10.9% (inactive)

Row | SMILES | inhibition
27 | CCCOc1ccc(Cn2c(O)cc(=O)[nH]c2=O)cc1 | 7.5% (inactive)
28 | CCCn1c(SCC(=O)Nc2c(C)cccc2C)nnc1C(C)C | 4.9% (inactive)
29 | CCOC(=O)CN1CC23C=CC(O2)C(C(=O)Nc2ccc(F)cc2)C3C1=O (stereo not drawn) | 2.5% (inactive)
30 | Cc1cccc(N2CCN(C(=O)C3CCN(S(=O)(=O)c4cnc[nH]4)CC3)CC2)c1C | 9.6% (inactive)
31 | Cc1cc(C)c(C#N)c(SCc2ccc3c(c2)OCO3)n1 | 7.3% (inactive)
32 | N#Cc1nc(COc2ccc(Cl)cc2)oc1N1CCCC1 | -3% (inactive)
33 | Cc1cccc(-n2c(Cc3cc(=O)[nH]c(=O)[nH]3)nnc2SC(C)C)c1 | -8.8% (inactive)
34 | CCOc1ccc(NC(=O)CSc2nc3c(c(=O)n2-c2ccccc2OC)SCC3)cc1 | -2.3% (inactive)
35 | CC1(C)Cc2cccc(OCC(=O)Nc3nccs3)c2O1 | 9.4% (inactive)
36 | CC(C)C(=O)Nc1c(C(=O)c2ccc(F)cc2)oc2ccccc12 | 2.9% (inactive)
37 | O=C(Nc1nc(-c2ccc3c(c2)OCO3)cs1)c1ccncc1 | -1.3% (inactive)
38 | Cc1cc(NC(=O)c2cccc(N3C(=O)CCC3=O)c2)no1 | -4% (inactive)
39 | CCOc1nc(-c2ccc(OC)cc2)ccc1-c1noc(-c2cc(OC)c(OC)c(OC)c2)n1 | -0.3% (inactive)
40 | COc1ccc(C(c2nnnn2Cc2cccs2)N2CCN(c3ccccc3)CC2)cc1OC (stereo not drawn) | 7.6% (inactive)
41 | COc1ccc(N=Cc2c(O)[nH]c3ccccc23)cc1OC | 9.6% (inactive)
42 | CCOC(=O)C1=C(C)NC(=O)N(C(C)=O)C1c1ccc(Cl)cc1 (stereo not drawn) | 9.6% (inactive)
43 | Cc1cccc(CC(=O)Nc2c3c(nn2-c2cccc(Cl)c2)CS(=O)C3)c1 (stereo not drawn) | 9.5% (inactive)
44 | Cc1cc(C(=O)OCC(=O)NCc2ccco2)c(C)n1-c1ccccc1 | 0.4% (inactive)
45 | Cc1nnc(SCC(=O)NCc2cccs2)[nH]c1=O | 12.3% (inactive)
46 | O=C(Cn1c(=O)n(Cc2ccco2)c(=O)c2ccccc21)NCC1CCCO1 (stereo not drawn) | 7.1% (inactive)
47 | Cc1cc(C)cc(NC(=O)N2CCC(NC(=O)c3ccc(F)cc3)CC2)c1 | 5.9% (inactive)
48 | O=C(Nc1cccnc1)c1noc2c1CCCCC2 | -2.8% (inactive)
49 | CCOc1ccc(NC(=O)N(CCC(C)C)C(C)c2ccco2)cc1 (stereo not drawn) | 4.9% (inactive)
50 | Cc1ccc(S(=O)(=O)N2CCC(C(=O)N[C@@H](C)C(=O)NCc3ccccc3)CC2)cc1 | 1.2% (inactive)
51 | O=C(CSc1nnc(-c2ccccn2)n1-c1ccccc1)Nc1ccc2c(c1)OCO2 | 5.1% (inactive)
52 | C/C(=C\C(=O)c1ccc(Br)cc1)N1CCCCC1 | 0.7% (inactive)

Row | SMILES | inhibition
53 | COC(CCN(C)C)(c1ccccc1)c1ccccc1 | 9.3% (inactive)
54 | CCc1cccc2c3c([nH]c12)C(CC)(CC(=O)O)OCC3 (stereo not drawn) | -6.8% (inactive)
55 | Cn1cccc1C(=O)NC(=O)COC(=O)Cc1coc2ccc3ccccc3c12 | 5.5% (inactive)
56 | COc1cc2[nH]c(=S)n(CCN3CCCCC3C)c(=O)c2cc1OC (stereo not drawn) | -5% (inactive)
57 | O=C(C1CCN(c2nnc(-n3cccc3)s2)CC1)N1CCc2ccccc2C1 | -3.8% (inactive)
58 | Cc1ccc(-n2nc3c(c2NC(=O)CCC2CCCCC2)CS(=O)C3)cc1 (stereo not drawn) | -4.5% (inactive)
59 | O=C(NCCCNCc1ccccc1)c1ccc(/C=N/O)nc1 | 9.9% (inactive)
60 | Cc1ccc2c(c1)sc1ncc(NC(=O)c3ccccc3)c(=O)n12 | -1.3% (inactive)
61 | CCCCCCOC(=O)NCC(O)c1ccccc1 (stereo not drawn) | 3.5% (inactive)
62 | COC(=O)c1ccc(NC(=O)c2ccco2)cc1 | -3.7% (inactive)
63 | O=S(=O)(NCc1ccc2c(c1)OCO2)c1cccc2nsnc12 | 5.1% (inactive)
64 | CCOc1ccc(C(=O)Nc2cc(OC)ccc2OC)cc1 | -1.4% (inactive)
65 | COc1cc(Cl)c(S(=O)(=O)n2cnc(C)c2)cc1Cl | 4.9% (inactive)
66 | COc1ccc2[nH]c(=O)c(CN(CC3CCCO3)C(=O)Nc3ccccc3)cc2c1 (stereo not drawn) | -4.5% (inactive)
67 | CC(C)(C)NC(=O)C(c1ccco1)N(Cc1ccc2c(c1)OCO2)C(=O)Cn1nnc2ccccc21 (stereo not drawn) | -2.7% (inactive)
68 | CN(C(=O)c1ccccn1)c1nnc(-c2ccccn2)s1 | -0.9% (inactive)
69 | Cc1ccc(S(=O)(=O)N2CCN(Cc3cccc(C)c3O)CC2)cc1 | 6.3% (inactive)
70 | Cc1cc(C)c2nc(SCCC#N)nc(C)c2c1 | 5.1% (inactive)
71 | O=C(Nc1nc2cc3c(cc2s1)OCCO3)c1cccc(S(=O)(=O)N2CCOCC2)c1 | 6.2% (inactive)
72 | O=S(=O)(Nc1nccs1)c1ccc2c(c1)OCCO2 | 6.4% (inactive)
73 | CCCC(NC(=O)c1ccccc1)c1nc2ccccc2n1Cc1ccc(C(=O)OC)o1 (stereo not drawn) | 9.3% (inactive)
74 | CCN1CCN(c2ncnc3c2oc2nc(C)c4c(c23)CC(C)(C)OC4)CC1 | 0.2% (inactive)
75 | Cc1nc2ccc(S(=O)(=O)NCC(=O)NCCN3CCCCC3C)cc2s1 (stereo not drawn) | -5.1% (inactive)
76 | CCOC(=O)c1sc(NC(=O)CSc2nnc(-c3ccco3)o2)c(C(=O)OCC)c1C | -4.6% (inactive)
77 | CC(NC(=O)c1ccc(Cl)cc1)C(=O)N1CCCCC1 (stereo not drawn) | 8.7% (inactive)
78 | Cc1ccc2c(c1)C(O)(CC(=O)c1cccnc1)C(=O)N2 (stereo not drawn) | 6% (inactive)

Row | SMILES | inhibition
79 | COc1ccc(C2/C(=C(/O)c3ccc(OC(C)C)cc3)C(=O)C(=O)N2CCCN2CCOCC2)cc1 (stereo not drawn) | 3.6% (inactive)
80 | CCCNS(=O)(=O)c1ccc2c(c1)CCCN2C(C)=O | 9.1% (inactive)
81 | CCC(=O)N1CCN=C1SCc1ccc(F)cc1 | 3.7% (inactive)
82 | C=CCNc1nc(C)nc(OC)n1 | 4.4% (inactive)
83 | Cn1c(=O)c(C(=O)Nc2ncccn2)c(O)c2ccccc21 | -3.8% (inactive)
84 | O=C(NCCC1=CCCCC1)C1CCN(Cc2cnn(-c3ccccc3)c2-n2cccc2)CC1 | 6.6% (inactive)
85 | O=C(NCc1ccc2c(c1)OCO2)c1cc2c(s1)CS(=O)(=O)C2 | 5.5% (inactive)
86 | CC1(C)C2CCC1(C)C(OC(=O)CCn1ccnc1)C2 (stereo not drawn) | 7.3% (inactive)
87 | COc1cccc(-n2cc(C(=O)O)c3ccccc3c2=O)c1 | 12.3% (inactive)
88 | Cc1ccc(S(=O)(=O)N2CCOCC2)cc1C(=O)NCc1ccc(F)cc1 | 8.8% (inactive)
89 | CC1=NC2(CCCc3c2no[n+]3[O-])N(O)C1(C)C (stereo not drawn) | -8% (inactive)
90 | CCCCNc1nc2c(c(=O)[nH]c(=O)n2C)n1CCOc1ccccc1 | -1.2% (inactive)
91 | Cc1cc(C(=O)CC#N)c(C)n1CC(F)(F)F | 6% (inactive)
92 | C=CCNC(=O)C12CC3CC(C1)CC(C(=O)NCC=C)(C3)C2 | -3.4% (inactive)
93 | CC1=Nn2c(nnc2-c2ccccc2)SC1 | 4.2% (inactive)
94 | CCN(c1ccccc1)S(=O)(=O)c1ccc(N)cc1 | 9% (inactive)
95 | O=S(=O)(NCc1cccnc1)c1ccc(Br)s1 | -2.9% (inactive)
96 | CC(C)(C)c1ccc(C(=O)CSc2ncn[nH]2)cc1 | 7.8% (inactive)
97 | CC(C)Cc1ccc(S(=O)(=O)N2CCN(C(=O)c3ccco3)CC2)cc1 | 7% (inactive)
98 | O=S(=O)(c1cccc(S(=O)(=O)N2CCC(n3nnc4ccccc43)CC2)c1)N1CCCCC1 | 8.1% (inactive)
99 | CCn1ncc(C2=NOC(C(=O)N3CCN(c4ccccc4)CC3)C2)c1C (stereo not drawn) | 11.5% (inactive)
100 | Cc1ccccc1C(=O)NCCN=C1NS(=O)(=O)c2ccccc21 | 11.6% (inactive)
101 | Cn1c(=NC(=O)CSCC(=O)N2CCOCC2)sc2ccccc21 | 7.1% (inactive)
102 | NC(=O)CCCC1=NS(=O)(=O)c2ccccc2N1 | 5.7% (inactive)
103 | CCCc1cc(=O)n2[nH]c(SCc3ccccc3)nc2n1 | 5.4% (inactive)
